# NS1 function inh: influenza NS1 inhibition | Potency, µM (doses to about 46.1 µM), inactives show at the top dose activity, positive = more growth | actives 0.4% (n = 270,000) | AID 2326; note: potency is the fitted concentration of half-maximal effect; actives are rising curves; nearly all actives have a fitted effect of over 50% in size
#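 Read-out: OD600 growth recovery of NS1-expressing budding yeast. Cells grown overnight at 30C in -URA glucose medium, washed, resuspended and diluted 1:100 in 2% galactose assay medium, pH 6.0. Same strain lacking NS1 served as positive control.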
# AMA1-RON2 inh: disrupts binding of P. falciparum AMA1 to RON2 | AlphaScreen AMA1-biotinylated RON2 peptide binding | Potency, µM (highest dose often 58.2 µM), for inactives: at the top dose activity change, negative = inhibition, most hits filed as inhibitors | AID 720542 | actives 0.2% (n = 360,000); active = well fitted inhibition curve with a large enough effect; inconclusive = small, poorly fitted or top-dose-only effect; inactive = no such curve, though single readings can be large or run the other way;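 note: potency is the fitted concentration of half-maximal effect; 0% = vehicle wells and -100% = peptide control; nearly all actives have a fitted effect of over 45% in size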
#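 AMA1 (3D7) with his tag at 25 nM final met compounds first, then biotinylated RON2 peptide at 25 nM; detection used donor plus acceptor beads, 10 µg/mL apiece, read by AlphaScreen after 30 min at room temperature.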
# SARS PLpro yeast: inhibitors of SARS-CoV papain-like protease in yeast; S. cerevisiae expressing SARS-CoV PLpro, growth rescue; Potency, µM (titrated, usually from 32.9 µM), inactives show at the highest dose activity, positive = growth rescue, actives largely listed as activators; actives 0.19% (n = 330,000); AID 485353; note: potency is the fitted concentration of half-maximal effect; 0% is about no effect; nearly all actives have a fitted effect of over 55% in size
# Flu NS1 inh: validation of influenza NS1 protein function inhibitors. shares compounds with NS1 function inh. influenza NS1 function cell assay, 15-point titration. activity change, negative = inhibition, % at 32.9 µM. 1,400 tested, under 10 active; note: 0% is about no effect
# Starred values were filed as active, the others as inactive; u = inconclusive; x = no result shown; ! = not active in a repeat; [ ] = dose if it differs, or a comment. An excerpt weighted towards active compounds, which were near 0.65% of everything screened. Unless noted, calls come from the whole dose curve.
SMILES,NS1 function inh,AMA1-RON2 inh,SARS PLpro yeast,Flu NS1 inh
COc1ccc(CCN(Cc2nc3ccccc3c(=O)[nH]2)C(=O)c2ccco2)cc1OC,8.91µM*,4.0%,2.4%,11.0
O=C(/C=C/c1ccccc1)Nc1cccc(C(=O)N2CCCC2)c1,x,-4.4%,x,x
O=[N+]([O-])c1ccccc1NCc1c(O)ccc2ccccc12,8.91µM*,-18.0%,0.1%,7.8
CC1CC(C)CN(S(=O)(=O)c2ccc(C(=O)Nc3nnc(-c4cccs4)o3)cc2)C1 (configuration not stated),-48.1%,175.4%,-0.4%,x
Cc1cc(C(=O)O)ccc1-n1c(C)cc(/C=C2\SC(=O)NC2=O)c1C,11.2µM*,-1.1%,3.8%,17.4
COc1ccc(-c2cc(C(=O)N/N=C/c3ccc4c(c3)OCO4)c3ccccc3n2)c(OC)c1,3.2%,21.5%,-0.1%,x
COc1cc(O)c(CC=C(C)C)c(O)c1C(=O)CCc1ccc(O)cc1,-91.7%,-11.7%,-10.9%,x
Cc1cc(C)c(C(=O)N(CCN(C)C)CC2CCCN(Cc3ccccc3F)C2)o1 (configuration not stated),8.3%,-11.9%,2.4%,x
C/C=C(/C)C(=O)O[C@H]1C(C)=C2C([C@@H]1OC(=O)CCCCCCC)[C@@](C)(OC(C)=O)C[C@@H](OC(=O)CCC)[C@@]1(O)[C@H]2OC(=O)[C@@]1(C)O (some centres not stated),8.91µM*,x,x,36.0
O=C(/C=C/c1ccccc1)NC(=S)Nc1ccc(CN2CCOCC2)cc1,13.2%,25.2%,-1.5%,x
COc1cc(C(=O)OCc2cccc(S(=O)(=O)N3CCOCC3)c2)ccc1OCC(C)C,x,2.7%,-8.2%,x
O=C(c1ccc(Br)cc1)N1CCCC1,-6.2%,0.0%,x,x
Cc1cc(C)c2c(=O)n(CC(=O)N3CCC(N4CCCCC4)CC3)sc2n1,3.6%,-0.4%,-8.5%,x
Cc1cc(=O)n2cccc(O)c2n1,3.8%,74.2%,0.7%,x
Cc1ccc(Cl)cc1N(CC(=O)NCc1ccccc1)S(C)(=O)=O,20.6%,3.3%,1.2%,x
O=c1cc(O)c2sc(Nc3cccc(C(F)(F)F)c3)nc2[nH]1,u,-2.7%[2.32 µM],7.8%,x
CCCn1c(SCC(=O)NCCc2ccccc2)nnc1-c1cccnc1,-11.0%,7.3%,4.2%,x
Cc1noc(C)c1CSCC(=O)Nc1cc(C(F)(F)F)ccc1N1CCOCC1,x,-14.6%,4.0%,x
O=C(CCNC(=O)c1ccco1)Nc1nc(-c2ccccc2)cs1,x,-18.5%,0.5%,x
CC(C)(C)c1ccc(NNC(=O)C2CCC2)cc1,-3.6%,-1.6%,-0.3%,x
Nc1nonc1-n1nnc(C(=O)N/N=C/c2ccco2)c1CSc1ccccc1,u,108.4%,8.8%,8.0
Cc1cc(N2C(=O)C(O)=C(C(=O)c3ccc(C)o3)C2c2cccs2)no1 (configuration not stated),11.2µM*,u,3.1%,-25.7
CCCCc1ccc(NC(=O)CSC2=C(C#N)C(c3ccco3)C3=C(CCCC3=O)N2)cc1 (configuration not stated),20µM*,3.4%,0.9%,u
Cc1cc(C)cc(N2C(=O)NC(=O)/C(=C\c3cccn3-c3ccc(Cl)cc3)C2=O)c1,1µM*,-15.1%,6.6%,-0.3
COc1cccc(CNC(=O)C2CCN(S(=O)(=O)c3cccc4nonc34)CC2)c1,23.0%,-19.7%,0.7%,x
SMILES,NS1 function inh,AMA1-RON2 inh,SARS PLpro yeast,Flu NS1 inh
COc1ccc2c(c1)CCC/C2=N\Nc1nc(C(=O)NN)cs1,8.91µM*,33.4%,-0.9%,0.8
COc1ccc(-c2c(C)nc(N)nc2-c2ccc(OCc3ccc(C)cc3)cc2O)cc1OC,3.16µM*,4.5%,4.6%,2.0
COc1cccc(CN(C)S(=O)(=O)c2c(C)noc2C)c1OC,x,-8.9%,0.0%,x
CCC(CO)NC(=O)[C@@H]1C=C2c3cccc4[nH]cc(c34)C[C@H]2N(C)C1 (some centres not stated),35.5µM*,x,x,4.4
CN(CC(=O)NCc1ccc(F)cc1)S(=O)(=O)c1ccc(Br)s1,12.8%,-15.8%,-2.4%,x
COc1ccc(NC(=O)CN(C)C(=O)Cn2c(=O)oc3ccccc32)cc1,x,2.0%,3.2%,x
C=CCn1c(SCC(=O)N2CCCCC2)nc(O)cc1=O,10.2%,-2.6%,-1.3%,x
O=C(CN(C(=O)CCC(=O)Nc1nccs1)c1ccc(F)cc1)NCc1ccc(F)cc1,8.3%,-2.3%,0.0%,x
Cc1cccc(N(CC(=O)NC2CCCCC2)C(=O)CCC(=O)Nc2ccccn2)c1,-0.4%,x,-1.0%,x
COC(=O)c1cc(C(=O)OC)cc(N2C(=O)CC(NNC(=O)c3ccc(C)cc3)C2=O)c1 (configuration not stated),7.08µM*,12.2%,14.4%,12.3
Cc1cccc(C(=O)Oc2ccccc2/C=N/NC(=O)c2ccc(NC(=O)C(C)(C)C)cc2)c1,20µM*,3.9%[11.6 µM],11.1%,31.8
CC1(C)OC(=O)C(=CNCC(O)c2ccccc2)C(=O)O1 (configuration not stated),15.8µM*,-1.4%,11.4%,-2.6
COc1cc(OC)c(OC)cc1CN1CCN(C(=O)CC(C)C)CC1,3.0%,-17.8%,-0.9%,x
CCOC(=O)N1CCC(NC(=O)c2ccccc2C(=O)O)CC1,u,0.4%,0.2%,-2.5
COCCn1c(=NC(=O)c2cc(-c3cccs3)nc3ccccc23)sc2cc(S(N)(=O)=O)ccc21,11.2µM*,13.3%,4.7%,25.6
Clc1cc(/C=N\NC2=NCCN2)cc(Cl)n1,x,-11.7%,x,x
CN1CCN(NC(=S)Nc2ccc(Oc3ccccc3)cc2)CC1,-3.1%,u,-0.3%,x
CC(C)OC(=O)c1cc2c(ccn2C)n1CC(=O)N(Cc1ccccc1)c1ccccc1,11.2µM*,u,4.8%,-27.9
CCN(CC)c1ccc(NC(=O)CSc2nnc3nc(C)cc(C)n23)cc1,u,-11.8%,9.5%,-21.7
Cc1cc(=O)oc2c(C)c(OCC(=O)N3CCC(C(=O)O)CC3)ccc12,7.3%,5.3%,10.3%,x
CCCCCCOC(=O)C(C#N)c1nc2ccccc2nc1N1CCCCC1 (configuration not stated),-4.6%,-18.1%,1.2%,x
COC(CNC(=O)c1ccc(Cn2c(=S)[nH]c3cc4c(cc3c2=O)OCO4)cc1)OC,6.31µM*,52.6%,u,16.0
O=S(=O)(NCCO)c1cc[c]([Sb])cc1,-5.8%,x,x,x
Cc1c(C(=O)N2CCN(S(=O)(=O)c3cccs3)CC2)oc2ccc(F)cc12,x,13.1%,-1.6%,x
Cc1cc(=O)[nH]c(NN=Cc2c(Cl)cccc2Cl)n1,x,89.7%,x,x
Brc1ccc(C2Nc3cccc4cccc(c34)N2)o1,u,-3.9%,u,2.0
Cc1nc(SCC(=O)NCC2CCCO2)[nH]c(=O)c1C (configuration not stated),x,-9.4%,2.9%,x
CCOC(=O)C1=C(C)N(CCCCCC(=O)O)C(=O)NC1c1ccccc1Cl (configuration not stated),u,4.4%,8.1%,13.7
COc1ccc(C(=O)Nc2c(N)nc(SCC(=O)Nc3ccc(NC(C)=O)cc3)[nH]c2=O)cc1OC,22.4µM*,-13.6%,7.0%,21.1

# Bioassay records (PubChem BioAssay)
